Consider eleven compounds from PubChem BioAssay (NCATS).

Values joined by “and” are separate entries in the source; they are usually repeats but may differ in a detail not shown here. Equal values may be shown once. Results filed as inconclusive are left out. Active and inactive are the calls of the source. Unless noted, the call rests on the fitted dose curve.

Assay [1] is described as follows: Primary qHTS for Vero E6 cytotoxicity: counterscreen for inhibitors of SARS-S pseudo-typed particle cell entry (AID 1479150). Further: potency means the concentration at half of the fitted maximal effect. Background: In qHTS, concentration-response curves come from the screen itself.
Assay [2] deals with Cytochrome P450 2C9 (Homo sapiens) (UniProt P11712). Briefly: Cytochrome P450 family 2 subfamily C member 9 (CYP2C9) small molecule antagonists: luciferase biochemical (cell-free) qHTS assay (AID 1645842; active means well fitted curve in the direction sought with a large enough effect in the repeat runs; an effect the other way counts as inactive or inconclusive; further: nearly all actives have a fitted effect of over 55% in size; further: potency means the concentration at half of the fitted maximal effect). The method in brief: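 Luminescence, after 20 min with luciferin detection reagent, reflected CYP2C9 turnover during a 1 h NADPH-driven reaction at 37C. Enzyme-substrate mix contained 0.4% bovine serum albumin and was preincubated with compound 10 min at room temperature.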

The nature of assay [3]: Confirmatory qHTS to identify inhibitors of SARS-CoV-2 cell entry (AID 1645844). Further: potency means the concentration at half of the fitted maximal effect; nearly all actives have a fitted effect of over 45% in size. The conditions noted are these: SARS-CoV-2 pseudotyped particle cell entry, luciferase. The gist of the method:
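HEK293-ACE2 cells were pretreated 1 h with compound, then infected with MLV-based pseudoparticles bearing C-terminally truncated Wuhan-Hu-1 spike for 48 h at 37C; luciferase luminescence normalized to spike PP and bald PP wells.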

Assay [4] is described as follows: VSVG counterscreen qHTS to identify inhibitors of SARS-CoV-2 cell entry (AID 1645847). Further: potency means the concentration at half of the fitted maximal effect; nearly all actives have a fitted effect of over 65% in size. The conditions noted are these: VSV-G pseudotyped particle entry, luciferase. The method in brief: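 Expi293F/hACE2 cells, overnight plating; cpd 1 h, 37C/5% CO2; + VSV-G PP (MLV pseudotyping), 48 h; supernatant removed, Bright-Glo luciferase read. Norm: VSV-G PP and bald PP wells.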
For orientation: A counterscreen serves to expose hits that act by an unwanted route or on another target.

Assay [5] deals with Cytochrome P450 2D6 (Homo sapiens) (UniProt P10635). As to the kind of experiment: Cytochrome P450 family 2 subfamily D member 6 (CYP2D6) small molecule antagonists: luciferase biochemical (cell-free) qHTS assay (AID 1645840; active means well fitted curve in the direction sought with a large enough effect in the repeat runs; an effect the other way counts as inactive or inconclusive; further: nearly all actives have a fitted effect of over 55% in size; further: potency means the concentration at half of the fitted maximal effect; on activity change, negative = inhibition: on the % scale 0 is the no-effect control and ±100 the full control effect). The gist of the method:
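P450-Glo luminescent screen: recombinant CYP2D6 enzyme–proluciferin substrate mix preincubated with compound 10 min at room temperature, then NADPH regeneration added for 1 h at room temperature. Detection reagent added for 20 min; luciferin light read as relative luminescence units.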

A short description of assay [6]: Cytotoxicity counterscreen for inhibitors of SARS-CoV-2 cell entry (AID 1645845). Further: nearly all actives have a fitted effect of over 50% in size. The conditions noted are these: outcome: dose series up to 57.1 µM unless noted. The method in brief: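 HEK293-ACE2 cells (Expi293F stably expressing human ACE2) seeded overnight, then compound for 1 h plus 48 h at 37C. Viability as ATP content by luminescence; normalized to wells with cells and media-only wells.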

A short description of assay [7]: Primary qHTS to identify inhibitors of SARS-CoV-2 cell entry (AID 1645846). Further: nearly all actives have a fitted effect of over 45% in size. The conditions noted are these: activity change, negative = inhibition: at 57.1 µM (top of the series) unless noted. The gist of the method:
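HEK293-ACE2 (Expi293F, stable hACE2), 1500 cells/well, o/n 37C; cpd 23 nL pin, 1 h; MLV-PP w/ SARS-CoV-2-S (Wuhan-Hu-1, Δ19 C-term); 48 h 37C; Bright-Glo luminescence; normalized vs S-PP and bald PP.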

Assay [8] can be described thus: Primary qHTS for inhibitors of La Crosse Virus (LACV) - induced cell death in SH-SY5Y cells (AID 1508616; active means well fitted curve in the direction sought with a large enough effect; an effect the other way counts as inactive or inconclusive;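 further: top concentration of the series differs between compounds; 0% = infected DMSO wells and 100% = uninfected DMSO wells; higher means more rescue of cells from virus-induced death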). The method in brief:
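Readout was luminescence from ATPLite 1step added after a 6-day LACV infection (0.01 MOI) of SH-SY5Y cells that had received pin-transferred compound 24 hr after seeding.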

Assay [9] deals with Calcium and integrin-binding protein 1 (Homo sapiens) (UniProt Q99828). Briefly: Validation qHTS for Identification of Calcium Integrin Binding protein 1 (CIB1) Competitor (AID 1508618; active means well fitted curve in the direction sought with a large enough effect; an effect the other way counts as inactive or inconclusive; further: on the % scale 0 is the no-effect control and ±100 the full control effect). The method in brief: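 In this qHTS validation, the LOPAC set (up to 114 uM) was tested for blocking CIB1 binding to a fluorescein-tagged alphaIIb peptide, with FP detection at 480/540 nm.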

Assay [10] in a line: Counterscreen qHTS for small molecule stabilizers of the endoplasmic reticulum resident proteome: GLuc-NoTag assay (AID 1508627; active means well fitted curve in the direction sought with a large enough effect; an effect the other way counts as inactive or inconclusive;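 further: SH-SY5Y cells given compound then 100 nM thapsigargin to empty ER calcium; 0% = thapsigargin alone and -100% = DMSO vehicle control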). The method in brief:
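SH-SY5Y cells stably expressing constitutively secreted GLuc without SERCaMP tag, exposed to compound for 19 hr, then to 100 nM thapsigargin for 4 hr at 37C. Medium luciferase was read by coelenterazine luminescence without lysis.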

Assay [11] in a line: Confirmatory qHTS for small molecule stabilizers of the endoplasmic reticulum resident proteome: Secreted ER Calcium Modulated Protein (SERCaMP) assay (AID 1508628; active means well fitted curve in the direction sought with a large enough effect; an effect the other way counts as inactive or inconclusive; further: potency means the concentration at half of the fitted maximal effect; nearly all actives have a fitted effect of over 40% in size). The gist of the method:
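We seeded SH-SY5Y-GLuc-SERCaMP cells, added compounds (three concentrations in the primary run, eleven up to 76.6 uM in confirmation), incubated 16 h, depleted ER calcium with thapsigargin, and read luciferase 4 h later.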

A short description of assay [12]: Primary qHTS for small molecule stabilizers of the endoplasmic reticulum resident proteome: Secreted ER Calcium Modulated Protein (SERCaMP) assay (AID 1508630; active means well fitted curve in the direction sought with a large enough effect; an effect the other way counts as inactive or inconclusive; further: on the % scale 0 is the no-effect control and ±100 the full control effect). The method in brief: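 GLuc-SERCaMP-expressing SH-SY5Y cells, pretreated 16 h with compound, are challenged with thapsigargin to empty ER calcium stores; after 4 h, coelenterazine is added directly to the medium and luminescence is imaged.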

The target of assay [13] is Papain (Carica papaya) (UniProt P00784). As to the kind of experiment: Primary qHTS assay for inhibitors of the protease papain (AID 1645873; active means well fitted curve in the direction sought with a large enough effect; an effect the other way counts as inactive or inconclusive;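 further: papain turnover of Z-FR-AMC read as the AMC fluorescence gain over 10 min; on the % scale 0 is the no-effect control and ±100 the full control effect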).
The nature of assay [14]: Primary qHTS for inhibitors of nuclear receptor binding SET domain protein 2 (NSD2) in an isogenic RCH-ACV NSD2 p.E1099K mutant (9B) (AID 1645876; active means well fitted curve in the direction sought with a large enough effect; an effect the other way counts as inactive or inconclusive; further: potency means the concentration at half of the fitted maximal effect; nearly all actives have a fitted effect of over 70% in size).

Sequence of Calcium and integrin-binding protein 1 (Homo sapiens) (Q99828 whole entry, looked up): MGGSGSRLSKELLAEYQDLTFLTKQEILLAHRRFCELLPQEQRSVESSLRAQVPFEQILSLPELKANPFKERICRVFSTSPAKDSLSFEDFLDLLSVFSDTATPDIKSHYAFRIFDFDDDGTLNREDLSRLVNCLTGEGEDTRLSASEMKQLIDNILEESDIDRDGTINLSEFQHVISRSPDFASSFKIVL
Sequence of Cytochrome P450 2C9 (Homo sapiens) (P11712 whole entry, looked up): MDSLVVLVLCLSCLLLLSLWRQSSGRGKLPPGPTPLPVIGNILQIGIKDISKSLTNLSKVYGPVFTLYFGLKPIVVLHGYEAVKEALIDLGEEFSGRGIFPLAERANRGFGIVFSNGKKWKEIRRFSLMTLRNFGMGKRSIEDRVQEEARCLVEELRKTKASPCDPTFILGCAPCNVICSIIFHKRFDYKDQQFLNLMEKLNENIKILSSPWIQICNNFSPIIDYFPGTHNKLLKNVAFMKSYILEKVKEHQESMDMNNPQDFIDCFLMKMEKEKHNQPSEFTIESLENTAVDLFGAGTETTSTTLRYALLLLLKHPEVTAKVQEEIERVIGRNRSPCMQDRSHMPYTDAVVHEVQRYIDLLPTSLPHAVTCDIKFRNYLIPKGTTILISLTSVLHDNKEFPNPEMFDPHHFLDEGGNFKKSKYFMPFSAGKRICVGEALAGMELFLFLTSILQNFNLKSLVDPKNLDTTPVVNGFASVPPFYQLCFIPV
Sequence of Cytochrome P450 2D6 (Homo sapiens) (P10635 whole entry, looked up): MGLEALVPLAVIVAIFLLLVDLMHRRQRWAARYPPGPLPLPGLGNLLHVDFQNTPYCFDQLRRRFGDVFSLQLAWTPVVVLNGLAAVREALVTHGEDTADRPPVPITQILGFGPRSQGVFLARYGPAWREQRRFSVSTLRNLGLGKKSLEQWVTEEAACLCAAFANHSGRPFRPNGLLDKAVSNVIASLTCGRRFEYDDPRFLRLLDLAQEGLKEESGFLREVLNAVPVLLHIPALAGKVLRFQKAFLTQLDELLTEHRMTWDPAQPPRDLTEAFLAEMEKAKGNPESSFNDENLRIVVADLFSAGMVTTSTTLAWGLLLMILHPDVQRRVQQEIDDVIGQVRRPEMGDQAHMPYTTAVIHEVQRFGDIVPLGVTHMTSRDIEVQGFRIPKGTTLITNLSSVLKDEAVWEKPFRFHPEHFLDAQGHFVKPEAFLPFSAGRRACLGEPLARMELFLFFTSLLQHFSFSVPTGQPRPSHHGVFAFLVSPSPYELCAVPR
Sequence of Papain (Carica papaya) (P00784 whole entry, looked up, the tested form may be a part): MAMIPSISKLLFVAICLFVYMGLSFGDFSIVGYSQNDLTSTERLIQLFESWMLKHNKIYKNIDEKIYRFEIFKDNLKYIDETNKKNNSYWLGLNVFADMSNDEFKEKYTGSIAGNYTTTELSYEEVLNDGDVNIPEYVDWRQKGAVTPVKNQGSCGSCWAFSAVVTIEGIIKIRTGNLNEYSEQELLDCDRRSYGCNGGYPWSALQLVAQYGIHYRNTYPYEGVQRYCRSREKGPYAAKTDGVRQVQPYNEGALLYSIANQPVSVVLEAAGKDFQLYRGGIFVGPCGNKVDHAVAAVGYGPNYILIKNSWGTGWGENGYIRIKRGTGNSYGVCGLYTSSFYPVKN

Regarding `O=C1C2CC=CCC2C(=O)N1SC(Cl)(Cl)Cl` (stereo not given), the Potency in [1] was 20 µM (active); in assay [2] it was 6.74 µM (active); in assay [3], 15.2 µM (active); in assay [4] it was 15.2 µM (active).
On to `CCOC(=O)c1ccccc1C(=O)OCC`, for which the Potency result in [1], in assay [5] and in [7] was “inactive” throughout. Besides, the compound was called inactive in assay [6].
As to `CCCCNCC(O)c1ccc(O)cc1` (stereo not given), the Potency entry in [1], in [2] and in assay [7] was “inactive” each time. Also, the Potency in assay [5] was 9.52 µM (active). Further, in assay [6], the compound was called inactive.
Turning to `O=[N+]([O-])c1ccccc1`, in [1], the Potency result was “inactive”. The call in assay [6] was inactive. In addition, the activity change, negative = inhibition in [7] is -19.1%.
Regarding `C[C@]12CC[C@H]3[C@@H](CCC4=C(O)C(=O)CC[C@@H]43)[C@@H]1CC[C@@H]2OC(=O)CCC1CCCC1`, in assay [1], the Potency result was “inactive”. Besides, in assay [6], the compound was called inactive. Moreover, in [7], the activity change, negative = inhibition is -9.8%.
As to `CN1CC[C@@]2(C)c3cc(OC(=O)Nc4ccccc4)ccc3N(C)[C@@H]12`, the Potency entry in assay [8] and in [9] was “inactive” each time. Also, the result in [10] and in assay [12] was inactive. Besides, the Potency in [11] is 39.8 µM (active).
Consider `COc1ccc2c(c1)C13CCCCC1C(C2)N(C)CC3` (stereo not given), for which the Potency entry in assay [8], in assay [9] and in [13] was “inactive” each time. For the same compound, the compound was classed as inactive in assay [10]. In addition, the Potency in [11] is 2 µM (active).
On to `O=S(=O)(O)c1cc(O)ccc1O`, for which the Potency entry in assay [1] is “inactive”. Further, the compound was classed as inactive in assay [6]. In addition, in assay [7], the activity change, negative = inhibition is -12.6%.
In the case of `CN1C2CCC1CC(OC(c1ccccc1)c1ccccc1N)C2` (stereo not given), the Potency result in assay [8], in assay [9] and in assay [13] was “inactive” throughout. For the same compound, in [10], the result was inactive. In addition, the Potency in [11] is 31.6 µM (active).
As to `C/C(=C\c1csc(C)n1)[C@@H]1C[C@@H]2O[C@]2(C)CCC[C@H](C)[C@H](O)[C@@H](C)C(=O)C(C)(C)[C@@H](O)CC(=O)O1`, the Potency result in [1] is “inactive”. Also, the compound was called inactive in assay [6]. For the same compound, the activity change, negative = inhibition in [7] is -75.8% and -81.1%. Moreover, the Potency in assay [4] was 0.0341 µM (active); in [14], 0.0066 µM (active).
In the case of `CC(C)CCC(=O)O[C@H]1CC[C@H]2[C@@H]3CCC4=CC(=O)CC[C@]4(C)[C@H]3CC[C@]12C`, the Potency entry in [1] is “inactive”. Moreover, the outcome in assay [6] was inactive. In addition, the activity change, negative = inhibition in assay [7] is -25.5%.
